Screening results (PubChem BioAssay)
TDP1 cell CPT: growth inhibition of DT40 Tdp1-/-;hTDP1 cells with camptothecin (screen for TDP1 inhibitors). chicken DT40 Tdp1-/-;hTDP1 cells + 20 nM CPT, ATP luminescence, 48 h. Potency, µM (top dose mostly 46.2 µM), for the others: top-dose activity change, negative = growth inhibition, most hits filed as inhibitors. 420,000 compounds, 12% hits; also: potency is read from the fitted curve at half-maximal effect; % is scaled to controls: 0 for no effect and ±100 for the full control effect; nearly all actives have a fitted effect of over 55% in size
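Chicken DT40 Tdp1-/- cells stably complemented with human TDP1 were seeded at 400 cells/well in medium containing 20 nM camptothecin, exposed to pin-transferred compounds, and grown at 37 °C for at least 48 hr. Viability was read as ATP luminescence.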
IL-1B inflam inh: inhibitors of inflammasome signaling (IL-1 beta secretion); THP-1 LPS/ATP IL-1B secretion, AlphaLISA, 16 h; active compounds read low; activity change, % at 57.5 µM; AID 743279; 360,000 compounds, 4.7% hits; in the data active = activity change below about -50%; inconclusive = mostly about -30% to -49%; also: % is scaled to controls: 0 for no effect and ±100 for the full control effect
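THP-1 cells pretreated 1 hr with compounds (up to 57.5 uM final), then stimulated with LPS (250 ng/mL final) plus ATP (1.25 mM final); secreted IL-1B measured by AlphaLISA after 16 hr, decreased signal indicating inhibition.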
TGFb SMAD3 inh: inhibitors of TGF-b signaling | AID 588855 | 410,000 compounds, 1.2% hits | HepG2 CAGA-GFP TGF-b/SMAD3 reporter, GFP fluorescence, 18 h; TGF-beta stimulated, 500 pg/mL final | Potency, µM (titrated, usually from 46.1 µM), for inactives: top-dose activity, negative = inhibition, actives largely listed as inhibitors; also: potency is read from the fitted curve at half-maximal effect; % is scaled to controls: 0 for no effect and ±100 for the full control effect; nearly all actives have a fitted effect of over 65% in size
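HEPG2 CAGA-GFP cells (1000/well, DMEM with 1% FBS) were pre-incubated 2 h at 37 degrees C, given compound by pin tool, then stimulated with TGF-beta at 500 pg/mL final for 18 h before per-cell GFP fluorescence imaging.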
HepG2 tox: kills HepG2 cells in TGF-b inhibitor counter-screen; HepG2 CAGA-GFP viability, ATP luminescence, 18 h; Potency, µM (doses to about 46.1 µM), for the others: top-dose activity change, negative = cytotoxicity, hits mostly cytotoxic; 410,000 compounds, 0.76% hits; also: potency is read from the fitted curve at half-maximal effect
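CellTiter-Glo luminescence gave cytotoxicity after 18 hours at 37 degrees C. The cells were HepG2 CAGA-GFP in 1% FBS DMEM, stimulated with 500 pg/mL TGF-beta after compound addition. %Activity was normalised to no-cell wells (complete cell-killing) and DMSO (no toxicity), and curves were fitted and classified.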
TDP1 cell noCPT: qHTS for Inhibitors of human tyrosyl-DNA phosphodiesterase 1 (TDP1): qHTS in cells in absence of CPT. DT40 Tdp1-/- hTDP1 cells, no CPT, ATP luminescence, 48 h. Potency, µM (titrated, usually from 46.2 µM), inactives show at the top dose activity change, negative = growth inhibition, usual class: inhibitors. AID 686978, 2013. 420,000 compounds, 15% hits; also: potency is read from the fitted curve at half-maximal effect; % is scaled to controls: 0 for no effect and ±100 for the full control effect; nearly all actives have a fitted effect of over 55% in size
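DT40 Tdp1-/-;hTDP1 cells, no CPT (DMSO vehicle only), 400 cells/well; compounds pin-transferred; ≥48 hr, 37 °C; CellTiter-Glo 30 min RT dark, luminescence read.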
ASM inhibitor: human S-ASM enzyme inhibition. P17405. placental ASM, HMU-PC fluorogenic substrate, 60 min. Potency, µM (doses to about 57.5 µM), for the others: at the highest dose activity change, negative = inhibition, actives largely listed as inhibitors. 340,000 compounds, 0.006% hits. AID 504937; also: potency is read from the fitted curve at half-maximal effect
Target sequence (P17405 47-631 limits assumed): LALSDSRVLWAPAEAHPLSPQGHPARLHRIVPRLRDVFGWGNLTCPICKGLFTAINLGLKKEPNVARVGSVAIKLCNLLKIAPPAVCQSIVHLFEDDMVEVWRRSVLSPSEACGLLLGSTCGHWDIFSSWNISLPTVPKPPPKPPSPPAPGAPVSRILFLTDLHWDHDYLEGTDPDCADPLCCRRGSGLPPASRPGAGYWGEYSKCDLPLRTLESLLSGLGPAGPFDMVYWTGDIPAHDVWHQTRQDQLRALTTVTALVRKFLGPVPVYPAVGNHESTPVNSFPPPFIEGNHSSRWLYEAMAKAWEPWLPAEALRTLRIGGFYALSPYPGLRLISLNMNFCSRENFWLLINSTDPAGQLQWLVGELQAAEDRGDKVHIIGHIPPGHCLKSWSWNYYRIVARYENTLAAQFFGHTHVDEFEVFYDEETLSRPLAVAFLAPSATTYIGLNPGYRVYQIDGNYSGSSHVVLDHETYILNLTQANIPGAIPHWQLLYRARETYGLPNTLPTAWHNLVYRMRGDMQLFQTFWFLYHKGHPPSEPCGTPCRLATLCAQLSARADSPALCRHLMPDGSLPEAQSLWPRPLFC
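Human placenta-derived ASM enzyme was preincubated with compound for 10 minutes at room temperature, then given fluorogenic substrate HMU-PC0 (9 uM final) for 60 minutes at 37 °C; a pH 10 stop preceded fluorescence reading at Ex 386/Em 447 nm.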
* = called active by the depositor; u = inconclusive; x = no result shown. Shown are actives, neighbours in structure and some others; about 19% of the full set was active somewhere. Unless noted, calls follow the shape of the dose curve; as a rule, active = well fitted curve in the direction sought with a large enough effect; inconclusive = small, poorly fitted or top-dose-only effect, or another doubt; inactive = no such curve, though single readings can be large; an effect the other way counts as inactive or inconclusive.

SMILES	TDP1 cell CPT	IL-1B inflam inh	TGFb SMAD3 inh	HepG2 tox	TDP1 cell noCPT	ASM inhibitor
Nc1ncnc2nn(C3OC(CO)C(O)C3O)nc12 (stereo unspecified)	4.11µM*	52.6	u	-44.8%	1.84µM*	x
COc1ccc(NC(=O)c2cc(-c3sc(NC(=O)c4ccccc4)nc3C)n(CCO)n2)cc1	u	-12.5	x	x	u	x
CCC(C)[C@H]1CN=C(N)N1CC1CCCCC1 (stereo partly specified)	2.59µM*	-1.4	-5.3%	-4.3%	2.31µM*	-0.9%
Fc1ccc(CCNc2ncnc3[nH]ncc23)cc1	u	0.6	-3.2%	4.9%	16.4µM*	0.5%
CCOc1ccc(CCNC(=O)Cn2ncn3c(cc4sc(C)cc43)c2=O)cc1OCC	0.6%	x	0.0%	-3.2%	u	x
O=C(CSS(=O)(=O)O)N1CCN(C(=O)c2ccoc2)CC1	12.7%	7.7	0.4%	-1.7%	0.9%	3.6%
COc1ccc(-c2cn3ccccc3n2)cc1[N+](=O)[O-]	5.3%	-14.7	-11.5%	-20.6%	-22.4%	-0.6%
COc1ccc(-c2[nH]ncc2-c2ccc3c(c2)OCCO3)c(O)c1	4.61µM*	6.5	u	-36.7%	7.31µM*	-7.3%
Cc1[nH]nc2c1C(CCc1ccccc1)C(C#N)=C(N)O2 (stereo unspecified)	-10.7%	8.6	8.7%	-18.6%	-6.8%	0.7%
O=C(CSc1ccccc1C(=O)O)Nc1ccc2c(c1)OCO2	-5.4%	12.3	-1.9%	11.7%	28.0%	3.3%
Cc1ccc(CNC(=O)Cn2cc(S(=O)(=O)Cc3ccccc3Cl)c3ccccc32)cc1	18.4µM*	x	-9.3%	-47.3%	14.6µM*	x
COc1ccc(CNC(=O)CCC(=O)Nc2nnc(C(F)(F)F)s2)cc1	-1.6%	14.8	0.0%	6.8%	11.3%	1.4%
COc1ccc(CCC(=O)OCC(=O)Nc2ccccc2)cc1	9.4%	4.5	-1.8%	-4.6%	-15.5%	-0.4%
CC(=O)Nc1ccc(Nc2cc(C)c3ccccc3n2)cc1	u	-92.4*	u	-21.0%	u	91.6%
Cc1ccc(NC(=S)NCc2ccc3c(c2)OCO3)cc1C	-0.2%	-69.1*	u	-10.6%	u	-0.5%
CSc1ccc(C#N)cc1NC(=O)c1cccnc1Cl	4.1%	2.0	1.6%	7.6%	-3.6%	-1.3%
CCC(=O)N1N=C(c2ccc(NS(=O)(=O)c3ccc(C)cc3)cc2)CC1c1ccco1 (stereo unspecified)	u	u	u	-16.4%	13µM*	-6.8%
O=c1[nH]c(Cc2cccs2)nc2scc(-c3ccc(Cl)cc3)c12	13µM*	1.1	1.1%	13.9%	-27.6%	-2.2%
CC(C)n1cc(CN2CCCC(CO)(Cc3cccc(Cl)c3)C2)cn1 (stereo unspecified)	-1.0%	2.8	-15.7%	-9.5%	-27.4%	3.2%
COC(=O)CNC(=O)C1CC(=O)N(CCc2ccc(F)cc2)C1 (stereo unspecified)	11.0%	-4.6	14.2%	8.5%	-0.4%	6.3%
Cc1ccsc1C(=O)N(Cc1nnc(-c2ccccc2Cl)o1)C1CC1	u	-4.4	0.0%	-0.3%	u	x
CC1(C)CC(=O)C=C(c2ccc(I)cc2)C1	-8.7%	-73.8*	-17.4%	-30.1%	u	-4.2%
